The record followed here is ChEMBL document CHEMBL3988442, “University of Dundee, Small-Polar-MMV Screening Library” (2021).

Set-up in all cases: scale not given: direction of the effect not stated beside the values
Assay [1] has as its target Protein translocase subunit SecA (Escherichia coli (strain K12)) (UniProt P10408). The assay is described as follows: Assay to Identify E. coli SecA ATPase Inhibitors. The note with it: 30 µM. It counts as functional.
In assay [2] the target is T1, Ubiquitin-activating enzyme e1, putative (Leishmania donovani (strain BPK282A1)) (UniProt E9BSI1).
T1 sequence (whole entry): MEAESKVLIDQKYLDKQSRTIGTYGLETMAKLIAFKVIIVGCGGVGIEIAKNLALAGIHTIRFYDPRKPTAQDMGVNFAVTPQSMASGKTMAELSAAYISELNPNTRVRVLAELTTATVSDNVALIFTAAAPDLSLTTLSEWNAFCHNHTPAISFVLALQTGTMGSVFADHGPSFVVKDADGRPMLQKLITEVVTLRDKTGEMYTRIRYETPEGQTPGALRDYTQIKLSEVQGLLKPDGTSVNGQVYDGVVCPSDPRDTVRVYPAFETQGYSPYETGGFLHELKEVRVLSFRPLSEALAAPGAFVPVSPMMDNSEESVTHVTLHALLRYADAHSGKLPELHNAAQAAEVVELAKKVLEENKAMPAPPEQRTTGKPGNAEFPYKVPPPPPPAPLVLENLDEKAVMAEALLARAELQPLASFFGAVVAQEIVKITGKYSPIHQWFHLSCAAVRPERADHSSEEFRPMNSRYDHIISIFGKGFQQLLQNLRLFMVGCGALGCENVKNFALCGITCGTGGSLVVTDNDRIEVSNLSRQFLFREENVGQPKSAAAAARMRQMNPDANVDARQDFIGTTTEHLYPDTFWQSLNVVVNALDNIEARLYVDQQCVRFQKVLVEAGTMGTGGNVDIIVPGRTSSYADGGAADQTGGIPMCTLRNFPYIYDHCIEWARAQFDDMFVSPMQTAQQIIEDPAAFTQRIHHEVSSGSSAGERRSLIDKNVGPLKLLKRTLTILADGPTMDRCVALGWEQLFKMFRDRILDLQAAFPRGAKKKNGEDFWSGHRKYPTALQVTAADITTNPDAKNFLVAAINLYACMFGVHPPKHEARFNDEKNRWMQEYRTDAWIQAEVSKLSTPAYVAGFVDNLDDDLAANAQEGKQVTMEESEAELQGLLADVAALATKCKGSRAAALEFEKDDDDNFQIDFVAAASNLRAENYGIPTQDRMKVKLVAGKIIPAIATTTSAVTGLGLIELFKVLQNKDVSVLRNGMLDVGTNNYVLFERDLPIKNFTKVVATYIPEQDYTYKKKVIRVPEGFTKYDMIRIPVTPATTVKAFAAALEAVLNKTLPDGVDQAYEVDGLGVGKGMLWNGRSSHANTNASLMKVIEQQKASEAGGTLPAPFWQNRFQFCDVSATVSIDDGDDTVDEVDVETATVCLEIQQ
The assay is described as follows: Leishmania donovani Ubiquitin Activating Enzyme (LdE1). The class given is functional. The note with it: 30 µM.

Assay [3] deals with AMP-activated protein kinase, AMPK (Homo sapiens) (UniProt P54646+O43741+P54619+Q9UGJ0+Q9Y478+Q13131+Q9UGI9). As to the kind of experiment: AMP-dependent Kinase enzyme assay. An in vitro enzyme assay that detects ADP turnover that is directly proportional to AMPK activity. This uses naive AMPK that is activated during the assay with MK-8722. The note with it: 30 µM. It counts as functional.

In assay [4] the target is Sialic acid-binding Ig-like lectin 9 (Homo sapiens) (UniProt Q9Y336). As to the kind of experiment: Hs-Siglec9 ALPHAscreen SOP 20170721. The conditions noted are these: 10 µM. (In general: Alpha assays give light when donor and acceptor beads are brought close together.)
Sequence of Sialic acid-binding Ig-like lectin 9 (Homo sapiens) (Q9Y336 whole entry): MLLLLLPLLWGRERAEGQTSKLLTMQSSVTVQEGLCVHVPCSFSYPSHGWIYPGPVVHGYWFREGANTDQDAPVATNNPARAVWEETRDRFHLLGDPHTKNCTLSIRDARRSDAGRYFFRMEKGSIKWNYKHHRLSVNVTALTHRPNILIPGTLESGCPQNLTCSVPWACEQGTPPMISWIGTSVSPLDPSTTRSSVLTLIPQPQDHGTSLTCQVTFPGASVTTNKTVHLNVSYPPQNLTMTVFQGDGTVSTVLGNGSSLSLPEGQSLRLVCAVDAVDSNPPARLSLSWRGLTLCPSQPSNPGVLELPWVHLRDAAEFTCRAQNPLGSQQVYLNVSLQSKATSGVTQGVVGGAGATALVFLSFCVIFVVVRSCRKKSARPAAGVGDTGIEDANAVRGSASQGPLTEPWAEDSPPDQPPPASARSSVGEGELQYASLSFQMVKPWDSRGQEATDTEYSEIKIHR
For a further assay, the system named is Trypanosoma cruzi. As to the kind of experiment: Trypanosoma cruzi phosphomannomutase and mannose-1-phosphate guanylyltransferase assay. It counts as functional. The note with it: 10 µM.
Assay [5] deals with T2, Arginase-2, mitochondrial (Homo sapiens) (UniProt P78540).
T2 sequence (whole entry): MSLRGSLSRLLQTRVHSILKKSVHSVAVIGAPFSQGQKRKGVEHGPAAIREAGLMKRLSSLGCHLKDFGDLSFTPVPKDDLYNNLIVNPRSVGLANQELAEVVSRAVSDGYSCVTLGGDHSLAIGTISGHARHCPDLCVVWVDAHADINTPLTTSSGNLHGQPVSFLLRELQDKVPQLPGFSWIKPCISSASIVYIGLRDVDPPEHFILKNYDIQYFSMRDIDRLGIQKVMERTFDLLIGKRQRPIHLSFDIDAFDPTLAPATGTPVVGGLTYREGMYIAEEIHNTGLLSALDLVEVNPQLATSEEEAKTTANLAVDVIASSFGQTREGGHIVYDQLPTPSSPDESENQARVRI
As to the kind of experiment: in vitro enzyme assay to detect the production of urea directly proportional to the activity of Arginase II. Note: in the data most compounds retested in dose-response had high values. It counts as functional. The conditions noted are these: 33.3 µM.

Assay [6] deals with T3, Proteasome subunit beta (Trypanosoma cruzi) (UniProt O96673).
T3 sequence (whole entry): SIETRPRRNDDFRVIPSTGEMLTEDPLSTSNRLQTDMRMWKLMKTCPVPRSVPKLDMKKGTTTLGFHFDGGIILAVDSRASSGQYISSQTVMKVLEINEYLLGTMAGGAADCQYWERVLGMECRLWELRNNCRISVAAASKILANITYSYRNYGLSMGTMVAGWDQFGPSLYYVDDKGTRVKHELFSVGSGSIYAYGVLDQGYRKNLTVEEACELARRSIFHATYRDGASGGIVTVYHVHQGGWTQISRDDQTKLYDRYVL
The assay is described as follows: Trypanosoma cruzi proteasome chymotrypsin-like activity (TcProtChymo) assay. Note: in the data most compounds retested in dose-response had high values. The class given is functional. The conditions noted are these: 9.37 µM.

The species entered for a further assay is Homo sapiens. The assay is described as follows: To identify inhibition of the IFN signalling (Jak-Stat) pathway via expression of an eGFP reporter gene under the control of an IFN-stimulated response element (ISRE) containing MxA promoter. The class given is functional. The conditions noted are these: 30 µM.
The target of assay [7] is T4, Tyrosyl-tRNA synthetase, putative (Trypanosoma cruzi (strain CL Brener)) (UniProt Q4DSP6).
T4 sequence (whole entry): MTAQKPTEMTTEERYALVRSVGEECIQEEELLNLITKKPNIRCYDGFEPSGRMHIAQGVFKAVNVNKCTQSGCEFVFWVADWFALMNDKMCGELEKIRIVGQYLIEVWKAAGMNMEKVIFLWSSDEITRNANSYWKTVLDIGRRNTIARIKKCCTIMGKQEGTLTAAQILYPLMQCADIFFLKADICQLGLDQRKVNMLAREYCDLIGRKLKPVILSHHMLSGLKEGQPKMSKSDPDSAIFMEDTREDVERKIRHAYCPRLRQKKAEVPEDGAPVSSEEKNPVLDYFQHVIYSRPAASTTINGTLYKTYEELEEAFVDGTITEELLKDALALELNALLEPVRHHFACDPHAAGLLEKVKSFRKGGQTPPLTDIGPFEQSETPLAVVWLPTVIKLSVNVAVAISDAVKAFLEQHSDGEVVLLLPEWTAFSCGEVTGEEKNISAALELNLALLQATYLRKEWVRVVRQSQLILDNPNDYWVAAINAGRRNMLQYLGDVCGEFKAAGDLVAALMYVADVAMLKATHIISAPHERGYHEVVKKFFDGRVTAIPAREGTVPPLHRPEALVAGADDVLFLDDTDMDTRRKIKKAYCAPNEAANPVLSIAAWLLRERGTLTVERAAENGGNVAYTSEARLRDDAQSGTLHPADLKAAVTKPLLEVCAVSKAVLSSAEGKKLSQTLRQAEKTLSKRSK
The assay is described as follows: Trypanosoma cruzi tyrosyl tRNA synthetase (TcYRS) _High Tyrosine SOP. Note: in the data most compounds retested in dose-response had high values. It counts as functional. The note with it: 30 µM.

Assay [8] has as its target T4, Tyrosyl-tRNA synthetase, putative (Trypanosoma cruzi (strain CL Brener)). The assay is described as follows: Trypanosoma cruzi tyrosyl tRNA synthetase (TcYRS) SOP. The conditions noted are these: 30 µM. The class given is functional.
The target of assay [9] is Chromo domain-containing protein 1 (Saccharomyces cerevisiae (strain ATCC 204508 / S288c) (Baker's yeast)) (UniProt P32657). As to the kind of experiment: ScCHD-1 Enzyme Inhibition Assay. Note: in the data most compounds retested in dose-response had high values. It counts as functional. The conditions noted are these: 30 µM.
Sequence of Chromo domain-containing protein 1 (Saccharomyces cerevisiae (strain ATCC 204508 / S288c) (Baker's yeast)) (P32657 whole entry, the tested form may be a part): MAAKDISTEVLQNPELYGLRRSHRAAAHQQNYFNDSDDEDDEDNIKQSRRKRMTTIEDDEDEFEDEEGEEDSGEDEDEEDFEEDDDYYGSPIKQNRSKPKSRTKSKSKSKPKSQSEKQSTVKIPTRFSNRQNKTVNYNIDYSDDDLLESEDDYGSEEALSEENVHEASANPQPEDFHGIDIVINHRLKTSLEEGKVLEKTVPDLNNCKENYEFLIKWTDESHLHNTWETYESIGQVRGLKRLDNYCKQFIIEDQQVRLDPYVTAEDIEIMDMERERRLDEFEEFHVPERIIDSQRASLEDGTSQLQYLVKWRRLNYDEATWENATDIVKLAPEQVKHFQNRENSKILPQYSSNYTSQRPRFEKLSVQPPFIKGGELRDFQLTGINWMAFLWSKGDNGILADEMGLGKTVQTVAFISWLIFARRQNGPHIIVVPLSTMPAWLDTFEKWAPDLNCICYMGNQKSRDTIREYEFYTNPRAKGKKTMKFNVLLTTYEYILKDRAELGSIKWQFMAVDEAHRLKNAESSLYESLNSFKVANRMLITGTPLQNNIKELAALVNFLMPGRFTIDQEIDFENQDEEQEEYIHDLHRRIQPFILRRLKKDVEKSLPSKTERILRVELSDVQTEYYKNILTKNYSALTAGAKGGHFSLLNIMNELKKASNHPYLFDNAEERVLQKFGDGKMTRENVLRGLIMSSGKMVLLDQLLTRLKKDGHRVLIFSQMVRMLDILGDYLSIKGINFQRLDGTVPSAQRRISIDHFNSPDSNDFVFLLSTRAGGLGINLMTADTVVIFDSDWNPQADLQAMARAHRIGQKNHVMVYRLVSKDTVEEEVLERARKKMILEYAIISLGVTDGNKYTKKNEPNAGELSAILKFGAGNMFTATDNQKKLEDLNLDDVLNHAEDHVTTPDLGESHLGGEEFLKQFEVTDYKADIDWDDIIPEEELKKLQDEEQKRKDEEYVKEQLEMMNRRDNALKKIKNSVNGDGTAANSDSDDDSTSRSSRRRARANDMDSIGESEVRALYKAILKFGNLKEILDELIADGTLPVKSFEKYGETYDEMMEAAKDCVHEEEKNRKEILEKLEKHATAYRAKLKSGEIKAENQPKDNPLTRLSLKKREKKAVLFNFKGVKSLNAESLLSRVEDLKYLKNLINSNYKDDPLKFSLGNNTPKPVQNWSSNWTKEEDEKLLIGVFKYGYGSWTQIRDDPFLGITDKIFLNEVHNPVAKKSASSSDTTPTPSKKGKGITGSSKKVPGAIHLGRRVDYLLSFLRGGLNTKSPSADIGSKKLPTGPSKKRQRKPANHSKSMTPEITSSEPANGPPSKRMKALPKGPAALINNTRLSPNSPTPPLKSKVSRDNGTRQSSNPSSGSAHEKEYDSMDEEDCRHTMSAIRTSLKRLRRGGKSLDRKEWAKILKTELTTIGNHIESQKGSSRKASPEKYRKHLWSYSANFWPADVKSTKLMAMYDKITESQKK

For some of these results: Entries with a potency or affinity are not part of this list.

Sequence of Protein translocase subunit SecA (Escherichia coli (strain K12)) (P10408 whole entry): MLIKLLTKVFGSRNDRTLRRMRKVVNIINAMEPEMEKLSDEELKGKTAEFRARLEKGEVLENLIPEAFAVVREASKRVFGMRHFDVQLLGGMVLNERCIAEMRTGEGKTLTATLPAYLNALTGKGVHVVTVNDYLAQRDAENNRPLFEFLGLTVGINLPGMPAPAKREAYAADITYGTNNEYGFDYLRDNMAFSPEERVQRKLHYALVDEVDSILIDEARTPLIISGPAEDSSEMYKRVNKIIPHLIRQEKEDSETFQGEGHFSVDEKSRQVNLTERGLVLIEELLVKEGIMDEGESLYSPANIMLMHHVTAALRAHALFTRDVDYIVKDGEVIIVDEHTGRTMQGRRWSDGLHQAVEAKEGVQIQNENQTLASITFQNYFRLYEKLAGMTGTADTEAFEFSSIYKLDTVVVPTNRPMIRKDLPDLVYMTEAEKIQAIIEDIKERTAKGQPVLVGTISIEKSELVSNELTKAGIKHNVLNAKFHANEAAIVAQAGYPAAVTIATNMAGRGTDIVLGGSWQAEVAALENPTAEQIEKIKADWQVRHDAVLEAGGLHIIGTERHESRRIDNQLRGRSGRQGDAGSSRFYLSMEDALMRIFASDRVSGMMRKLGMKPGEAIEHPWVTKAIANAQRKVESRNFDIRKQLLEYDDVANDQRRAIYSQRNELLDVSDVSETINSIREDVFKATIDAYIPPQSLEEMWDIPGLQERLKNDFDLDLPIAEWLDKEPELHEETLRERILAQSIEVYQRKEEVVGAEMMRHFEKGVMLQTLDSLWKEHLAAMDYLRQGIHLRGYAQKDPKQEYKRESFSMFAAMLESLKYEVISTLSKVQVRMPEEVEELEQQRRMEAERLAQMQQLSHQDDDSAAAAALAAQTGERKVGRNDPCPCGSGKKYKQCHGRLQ

Turning to `CCCNC(=O)C(C)NC(=O)CCc1ccccc1Br` (stereo unspecified), the Percent Effect in [1] is 0.82%; in assay [2], 4.17%; in [3] it was 3.58%; in assay [4] it was -5.62%; in the assay with Trypanosoma cruzi, -9.43%; in assay [5] it was 4.42%. For the same molecule, the Percent Effect in [6] is 16.5%; in the assay filed under Homo sapiens it was 8.51%; in assay [7], 0%; in assay [8] it was 5.13%; in assay [9] it was -1.03%.
On to `O=C(CN1CCCCCCC1=O)NCc1ccccn1`, for which the Percent Effect was -1.09% in assay [1]; 5.48% in [2]; -2.69% in [3]; 1.29% in assay [4]; 2.78% in the assay on Trypanosoma cruzi; 2.4% in assay [5]. Further, the Percent Effect was 1.46% in assay [6]; 0.819% in the assay listed under Homo sapiens; 5.21% in assay [7]; 11.1% in assay [8]; -5.16% in assay [9].
Take `Cc1nccn1CCC1CCCCN1C(=O)c1ccc2[nH]nnc2c1` (stereo unspecified): the Percent Effect in assay [1] is -2.88%; in assay [2] it was 10.7%; in assay [3] it was -0.957%; in [4], 10%; with Trypanosoma cruzi, 2.63%; in assay [5], 16.7%. The Percent Effect is 9.59% in [6]; 7.47% in the assay listed under Homo sapiens; 3.83% in assay [7]; 6.17% in assay [8]; -6.44% in [9].
Take `N#Cc1cccnc1N1CCC2(CCCN(C3CCOCC3)C2=O)C1` (stereo unspecified): the Percent Effect in assay [1] is -3.31%; in assay [2], 5.48%; in [3], 0.329%; in [4], 1.41%; with Trypanosoma cruzi, 2.58%; in [5] it was -3.99%. Further, the Percent Effect in [6] was 8.82%; in the assay listed under Homo sapiens, 7.98%; in assay [7], 1.04%; in assay [8] it was 1.24%; in [9], -4.64%.
In the case of `CSCC[C@H](N)C(=O)NCc1cc2n(n1)CCCN(C(=O)C1CCC1)C2`, the Percent Effect is -0.458% in assay [1]; 6.94% in assay [2]; -3.76% in assay [3]; 1.43% in assay [4]; 8.26% in the assay with Trypanosoma cruzi; -0.442% in assay [5]. For the same molecule, the Percent Effect in [6] is 10.5%; in the assay listed under Homo sapiens, -24.3%; in [7], 0%; in assay [8], 12.8%; in [9], -3.49%.
`CC(=O)N1CCCC(Cc2cncc(Br)c2)CC1` (stereo unspecified): the Percent Effect in assay [1] is -8.44%; in assay [2], 12.2%; in assay [3], -0.231%; in [4], 1.66%; in the assay with Trypanosoma cruzi, 2.77%; in [5] it was -2.09%. The Percent Effect in [6] is 16.4%; in the assay filed under Homo sapiens, 24.7%; in assay [7] it was 5.38%; in assay [8], 6.49%; in assay [9], -26.1%.
Regarding `CCc1nc(CN2CCCN(C(=O)C(C)n3ccnc3)CC2)cs1` (stereo unspecified), the Percent Effect is -2.92% in assay [1]; 5.2% in [2]; 3.99% in [3]; 3.63% in assay [4]; 3.75% in the assay on Trypanosoma cruzi; -5.69% in assay [5]. Besides, the Percent Effect in [6] is 21.1%; in the assay listed under Homo sapiens it was -7.97%; in assay [7] it was 5.83%; in [8], 9.76%; in assay [9] it was -4.4%.
Turning to `COCC1c2nnn(CC3CC3)c2CCN1C(=O)Cc1cccs1` (stereo unspecified), the Percent Effect in assay [1] is 1.82%; in assay [2], 2.7%; in assay [3], -8.03%; in assay [4], 6.62%; with Trypanosoma cruzi, 4.59%; in [5] it was 13.7%. Besides, the Percent Effect is 17.2% in [6]; 7.37% in the assay filed under Homo sapiens; 4.3% in assay [7]; -58% in [8]; -3.81% in assay [9].
With `Cc1[nH]ccc1C(=O)Nc1cccc(CN2CCC(O)CC2)c1`, the Percent Effect in [1] was 0.333%; in assay [2], 10.5%; in [3], -2.05%; in assay [4] it was -6.23%; in the assay with Trypanosoma cruzi, -5.36%; in [5], -2.37%. In addition, the Percent Effect was 16.2% in assay [6]; 8.85% in the assay filed under Homo sapiens; 1.06% in [7]; 10.4% in [8]; -3.89% in assay [9].
As for `CC(C)Oc1ccc(CSc2nnc(CN3CCCC3=O)o2)cc1`, the Percent Effect in [1] is -7.37%; in [2], -5.33%; in assay [3] it was -6.5%; in [4], 10%; in the assay with Trypanosoma cruzi, 8.28%; in [5], 1.04%. In addition, the Percent Effect in assay [6] was 9.24%; in the assay filed under Homo sapiens, 13.4%; in assay [7] it was 1.64%; in assay [8] it was 6.17%; in [9], -3.99%.
Regarding `Cc1nc(C)n(C2CCCN(C(=O)c3cc4ccccc4n3C)C2)n1` (stereo unspecified), the Percent Effect in assay [1] is -3.87%; in assay [2], 7.79%; in [3], -8.41%; in [4], 1.64%; with Trypanosoma cruzi, 5.78%; in [5] it was 0.632%. Also, the Percent Effect in assay [6] is 6.71%; in the assay listed under Homo sapiens, 17.1%; in [7], 7.62%; in assay [8], 9.41%; in assay [9], -16.3%.
